Experimental data published in PubChem BioAssay (Tox21).
Records with an inconclusive call do not appear. Unmarked numbers belong to inactive results. Calls follow the shape of the dose curve; as a rule, active = well fitted cell-killing curve with a large enough effect in the repeat runs; inconclusive = weak or mixed curves; inactive = no such curve, though single readings can be large or run the other way.

test: qHTS assay to identify small molecule antagonists of the peroxisome proliferator-activated receptor delta (PPARd) signaling pathway - cell viability counter screen (AID 743213); settings: PPARd-bla HEK293H viability, CellTiter-Glo luminescence, 17 h; series mostly up to 62 µM; viability change, negative = cytotoxic: at the top concentration; also: nearly all actives have a fitted effect of over 50% in size
Excerpt: U.S. Tox21 Program National Center for Advancing Translational Sciences [NCATS] NIH Chemical Genomics Center [NCGC] U.S. Environmental Protection Agency [EPA] National Institutes of Environmental Health Sciences [NIEHS] National Toxicology Program [NTP] U.S. Food and Drug Administration [FDA] Tox21 Assay Overview: The peroxisome proliferator-activated receptors (PPARs) are lipid-activated transcription factors of the nuclear receptor superfamily with three distinct subtypes namely PPAR alpha, PPAR delta (PPARd) and PPAR gamma. All these subtypes heterodimerizes with Retinoid X receptor (RXR) and have different physiological functions. […] To identify the compounds that inhibit PPAR-delta signaling, GeneBLAzer PPAR delta UAS-bla HEK293H cell line (Invitrogen, Carlsbad, CA, USA) containing a beta-lactamase reporter gene under the control of an Upstream Activator Sequence (UAS) was used to screen the Tox21 compound library. The cytotoxicity of the Tox21 compound library against the PPARd-bla cell line was tested in parallel by measuring the cell viability using CellTiter-Glo assay (Promega, Madison, WI) in the same wells.
Tox21 Assay Protocol Summary: PPARd-bla cells were dispensed at 3000 cells/5uL/well in 1536-well black wall/clear bottom plates using a Multidrop Combi (Thermo Fisher Scientific, Waltham, MA) dispenser. After the assay plates were incubated at 37 C and 5% CO2 for 5 h, 23 nL of compounds dissolved in DMSO, positive controls or DMSO only was transferred to the assay plate by a Pintool station (Kalypsys, San Diego, CA), followed by addition of 1ul L165041 (300 nM, final concentration in the wells). The assay plates were incubated at 37 C for 17 h, and then 1 uL of LiveBLAzerTM B/G FRET substrate was added using a Bioraptr Flying Reagent Dispenser (FRD) workstation (Beckman Coulter, Indianapolis, IN, USA). The assay plates were incubated at room temperature for 2 h and fluorescence intensity was measured by an Envision plate reader (PerkinElmer, Shelton, CT). For cell viability readout that measures cytotoxicity, 3 ul/well of CellTiter-Glo reagent was added into the assay plates using a Bioraptr FRD. After 30 min incubation at room temperature, the luminescence intensity in the plates was measured using a ViewLux plate reader (PerkinElmer).
% is scaled to controls: 0 for no effect and ±100 for the full control effect.

| Compound | viability change, negative = cytotoxic |
| --- | --- |
| COP(=S)(OC)Oc1c(Cl)cc(C)cc1Cl | 2.63% |
| CN(N=O)C(N)=O | -19.8% |
| Cc1ccccc1CO[C@@H]1C[C@@]2(C(C)C)CC[C@]1(C)O2 | 6.02% |
| O=C(Nc1ccccc1)c1ccccc1I | -5.35% |
| C[C@]1(O)CC[C@H]2[C@@H]3CCC4=CC(=O)CC[C@]4(C)[C@@]3(F)[C@@H](O)C[C@@]21C | 17.9% [at 80.4 µM] |
| CC(C)[N+](=O)[O-] | 16.7% |
| CCC(=O)C(CCN(C)C)(c1ccccc1)c1ccccc1 | -1.32% |
| Nc1cc2c3c(c1)C(c1ccccc1)=N[C@@H](NC(=O)c1cccnc1)C(=O)N3CC2 | -11.1% |
| CCCCOC(=O)c1ccccc1C(=O)O | -28.8% |
| COc1cc(C[C@@H](C)N)c(OC)cc1C | -1.28% [at 80.4 µM] |
| CC1(C)CON(Cc2ccccc2Cl)C1=O | -19.6% |
| Fc1ccc(C2(Cn3cncn3)OC2c2ccccc2Cl)cc1 (stereo not given) | -5.39% |
| CNC(=O)Oc1cccc(C(C)C)c1 | 0.206% |
| CC1=C(C(=O)O)N2C(=O)[C@@H](N)[C@H]2SC1 | -7.71% [at 28.9 µM] |
| CCC1(c2ccccc2)C(=O)NC(=O)NC1=O | 8.22% [at 80.4 µM] |
| Nc1cnn(-c2ccccc2)c(=O)c1Cl | 0.944% |
| CCc1cc2c(s1)-n1c(C)nnc1CN=C2c1ccccc1Cl | 20.8% |
| CCC(C)(C)c1cc(-n2nc3ccccc3n2)c(O)c(C(C)(C)CC)c1 | -3.52% [at 80.4 µM] |
| Nc1n[nH]c(N)n1 | 3.81% [at 80.4 µM] |
| ClCCOCOCCCl | -10.2% [at 80.4 µM] |

| Compound | viability change, negative = cytotoxic |
| --- | --- |
| ClCC(Cl)(Cl)Cl | -4.64% [at 80.4 µM] |
| O=C(Cc1ccccc1)OCc1ccccc1 | 19.8% [at 80.4 µM] |
| CCCCOC(=O)[C@@H](C)Oc1ccc(Oc2ccc(C#N)cc2F)cc1 | 0.419% |
| Cc1cccc(C#N)c1 | -3.3% |
| COC(=O)C(c1ccccc1)C1CCCCN1 (stereo not given) | 1.41% |
| CC(=O)[C@H]1CC[C@H]2[C@@H]3CC[C@H]4C[C@H](O)CC[C@]4(C)[C@H]3C(=O)C[C@]12C | 6.55% |
| NC1=NC(=O)C(c2ccccc2)O1 (stereo not given) | 18.2% |
| CN1C[C@@H](NS(=O)(=O)N(C)C)C[C@@H]2c3cccc4c3c(cn4C)C[C@H]21 | -11.4% |
| Cc1ncc2n1-c1ccc(Cl)cc1C(c1ccccc1F)=NC2 | -26.4% |
| COC(=O)COc1ccc(Cl)cc1Cl | -18.5% |
| CCOC(=O)NC(=S)Nc1ccccc1NC(=S)NC(=O)OCC | -0.761% |
| C#C[C@]1(O)C=C[C@H]2[C@@H]3CCC4=CC(=O)CC[C@@H]4[C@H]3CC[C@@]21CC | 2.8% |
| COC(=O)C1=CCCN(C)C1 | 3.67% |
| CC(C)NCC(O)c1ccc(N)c(C#N)c1 (stereo not given) | -2.72% |
| CCCCP(CCCC)CCCC | 5.12% |
| CCCSC(=O)Cl | 1.92% [at 80.4 µM] |
| NC(=S)C(N)=S | -14.7% |
| N#CCCC#N | 6.05% |
| OC(c1ccccc1)(c1ccccc1)C1CCNCC1 | -26.6% |
| ClC(Cl)C(Cl)Cl | 10.4% [at 80.4 µM] |
